High-throughput results from PubChem.
VACV Venus inh: inhibitors of vaccinia virus (Venus reporter). Vaccinia virus Venus reporter expression, fluorescence. Potency, µM (doses to about 36.5 µM), without a hit: at the top dose activity change, negative = inhibition, hits mostly inhibitors. actives 0.46% (n = 330,000). AID 720580; calls by dose curve; tested in A549 cells; note: nearly all actives have a fitted effect of over 30% in size
Marburg entry inh: inhibitors of Marburg virus binding or cell entry. Potency, µM (highest dose often 37.8 µM), for the others: at the top dose activity change, negative = inhibition, actives largely listed as inhibitors. actives 1.8% (n = 300,000). AID 540276. Marburg virus pseudotyped entry inhibition, cell reporter; calls by dose curve; tested in HEK293 cells
VACV mCherry inh: vaccinia inhibition (mCherry reporter) | Potency, µM (titrated, usually from 36.5 µM), inactives show at the top dose activity change, negative = inhibition, hits mostly inhibitors | actives 0.63% (n = 310,000) | AID 720579 | Vaccinia virus mCherry reporter infection, fluorescence; calls by dose curve; tested in A549 cells; note: nearly all actives have a fitted effect of over 35% in size
Lassa entry inh: blocks Lassa virus binding to or entry into cells. Potency, µM (highest dose often 37.9 µM), for the others: at the top dose activity change, negative = inhibition, actives largely listed as inhibitors. Lassa virus pseudotype entry inhibition, cell reporter. AID 540256. actives 1.2% (n = 300,000); calls by dose curve; tested in HEK293 cells; note: nearly all actives have a fitted effect of over 50% in size
HCV inhibitor: HCV inhibition; Potency, µM (highest dose often 41.8 µM), without a hit: at the highest dose activity change, negative = inhibition, actives largely listed as inhibitors; actives 3.4% (n = 340,000); Huh7.5.1 HCVcc-Cre infection, luciferase reporter, 44 h; active = well fitted inhibition curve with a large enough effect; inconclusive = small, poorly fitted or top-dose-only effect, or another doubt; inactive = no such curve, though single readings can be large or run the other way
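Reporter virus HCVcc-Cre (~0.5 moi) infects cells exposed to compound; seeding density 1,000 cells/well with 4 h settling beforehand. Luminescence, 15 sec read, taken 44 h post-infection following a 15 min RT substrate incubation.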
* hit, by the source's call; i = inactive; ? = inconclusive; / = no result shown; [ ] = remark or other dose. An excerpt weighted towards active compounds, which were near 4.6% of everything screened. % is set by controls: 0 for no effect and ±100 for the full control effect; potency is the fitted concentration of half-maximal effect.

SMILES	VACV Venus inh	Marburg entry inh	VACV mCherry inh	Lassa entry inh	HCV inhibitor
CC1CCC(C(C)C)C(OC(=O)Cn2c(-c3ccc(F)cc3)[n+](C)c3ccccc32)C1 (centres undefined)	?	?	?	?	10µM*
CC(C)c1ccc2nc3sc(C(=O)N4CCc5ccccc5C4)c(N)c3cc2c1	-12%	18%	?	8%	10µM*
CCC(=O)N1CCc2cc(Br)cc(S(=O)(=O)CCC(=O)Nc3cccc(Cl)c3)c21	-12%	-2%[46.1 µM]	-6%	17%[46.1 µM]	/
CCOC(=O)N1CCN(C(=O)C2CCCN(Cc3nc(-c4ccc(Cl)cc4)oc3C)C2)CC1 (centres undefined)	?	/	?	/	1.4µM*
O=C(/C=C/Nc1ccc(F)cc1Br)c1ccccc1	-3%	?	3%	2µM*	0%
CCOC(=O)c1c(NC(=S)N2CCN(C)CC2)sc(C)c1-c1ccccc1	-9%	?	-11%	8.9µM*	-7%
COc1cc2c(cc1OC)[C@@H]1O[C@](c3ccsc3)(C2)Oc2cc(C)n(Cc3ccccc3)c(=O)c21	/	-14%[14.2 µM]	/	/	/
O=C(Nc1cccc(S(=O)(=O)N2CCCCCC2)c1)c1ccc2ccccc2n1	3%	1%	i	6%	?
CC(C)n1ncc2c(C(=O)Nc3cccc(C#N)c3)cc(C3CC3)nc21	/	/	/	/	11µM*
CC1=NN(c2nc(-c3ccc(C)cc3)cs2)C(=O)C1N=Nc1cccc(O)c1 (centres undefined)	8%	?	-5%	3%	-20%
Cc1ccc(NC(=S)/N=C(\N)Nc2nc(C)c3cc(C)ccc3n2)c(C)c1	?	?	i	15%	2.8µM*
CCOC(=O)N1CCN(C(=O)CN(Cc2ccc(Cl)cc2)S(C)(=O)=O)CC1	-8%	16%	/	-12%	5%
COc1ccc(N2CCN(c3ncnc4scc(-c5ccc(C)cc5)c34)CC2)cc1	-6%	?	-16%	10µM*	?
COc1ccc(/C=N/NC(=O)c2cccnc2)cc1COc1ccc([N+](=O)[O-])cc1	-27%	?	-19%	?	-10%
N#Cc1ccc(CSC2=NCCN2)cc1	-22%	?	-22%	?	?
COCc1ccc(CN2CCOc3ccc(C4=Cc5ccccc5C4)cc3C2)o1	-9%	/	-14%	/	/
COc1ccc(/C=N/NC(=O)c2cc3c(OC)ccc(OC)c3[nH]2)cc1O	?	?	7.1µM*	?	?
COc1cc(/C=C/C(=O)c2ccc3c(c2)OCCO3)cc(Br)c1OCC(=O)N(C)C	?	?	2.8µM*	-23%	7.1µM*
C(=NNc1ccc2ccccc2n1)c1ccccn1	?	/	1.8µM*	/	/
Cc1nnc(Nc2ccc(O)cc2)[nH]c1=O	-4%	3%[46.1 µM]	-13%	6%	14µM*
C=C(CC(=O)OC)C[C@]1(CC(=O)OC)CC2(CC=C(C)C)C(=O)C(C(=O)c3ccccc3)=C(OC(=O)c3ccc(Br)cc3)C(CC=C(C)C)(C1)C2=O (some centres undefined)	/	4%[14.2 µM]	/	/	/
O=C(Nc1nc2ccc(F)cc2s1)c1ccc([N+](=O)[O-])o1	10µM*	/	?	/	/
CCc1ccccc1NC(=O)C1CCN(S(=O)(=O)c2ccc3[nH]c(=O)ccc3c2)CC1	-9%	/	-3%	3%[46.1 µM]	/
COCCN(C(=O)Cc1cccs1)C(C(=O)NCc1ccc(OC)cc1)c1ccc(C)cc1 (centres undefined)	-14%	?	-14%	?	?
CCc1ccc(NC(=O)c2ccc3c(O)c(S(=O)(=O)c4ccc(Cl)cc4)c(=O)[nH]c3c2)cc1	-8%[7.34 µM]	/	-5%[7.34 µM]	-2%[46.1 µM]	/
SMILES	VACV Venus inh	Marburg entry inh	VACV mCherry inh	Lassa entry inh	HCV inhibitor
Cc1cc(Nc2ccccc2)nc(-c2ccccc2O)n1	?	2%	/	8%	0.63µM*
CN1CCC(C2(O)c3ccccc3CSc3sccc32)CC1 (centres undefined)	-25%	-22%[46.1 µM]	-12%	-18%	0%
CCCNC(=O)NCCC12CC3CC(CC(C3)C1)C2	-25%	0%[46.1 µM]	i	2.5µM*	11%
COC(=O)c1ccc(NC(=O)N2CCC(CN3CCc4ccccc4C3)CC2)cc1	-13%	/	-8%	1%[46.1 µM]	/
COc1cccc(NC(=O)c2ccc3c(c2)OCCO3)c1	1%	?	0%	1.1µM*	-14%
CCNc1ccc(Br)cc(C(=O)/C=C/c2ccccc2Cl)c1=O	/	16µM*	/	?	13µM*
Cn1c(SCc2ccc(Br)cc2)nc2ccccc2c1=O	-13%	-20%	-21%	-20%	?
CCOC(=O)C1=C(C)NC(SCC(=O)Nc2cc(C)on2)=C(C#N)C1c1cccs1 (centres undefined)	-16%	1%	-25%	?	10µM*
COc1cccc(OCc2nc3ccccc3n2CCOc2ccc(C)cc2)c1	-12%	0%[46.1 µM]	-4%	-1%[46.1 µM]	/
Cc1ccc(C(C)C)c(OCC(O)CN2CCN(c3ccccc3F)CC2)c1 (centres undefined)	-22%	/	-19%	24%[46.1 µM]	/
Cc1cc2c(cc1C)N[C@]1(C[C@H]3CCCC(=O)N4CC[C@@H](C1)[C@@H]34)C(=NC1CCCCC1)N2	-13%	/	-16%	/	/
COC(=O)[C@@H]1CCCN1Cc1ccc2c(c1)CN(Cc1cccc(Cl)c1)CCO2	-3%	/	-10%	/	/
N#CC(C(=S)Nc1ccccc1)c1nc2ccccc2[nH]1 (centres undefined)	/	/	/	/	-21%
O=C(Nc1ccncc1)c1cccc(S(=O)(=O)N2CCc3ccccc32)c1	-19%	?	-28%	-16%	8.9µM*
CCCCn1c(SCC(=O)N2CCC(C)CC2)nc2ccsc2c1=O	/	8.2µM*	/	14%	-27%
COc1ccc2nc(N/C(N)=N/C(=S)Nc3cccc(C)c3)nc(C)c2c1	-14%	?	/	-17%	?
COC(C(=O)C(O)C(C)O)C1Cc2cc3cc(OC4CC(OC5CC(O)C(O)C(C)O5)C(O)C(C)O4)c(C)c(O)c3c(O)c2C(=O)C1OC1CC(OC2CC(OC3CC(O)C(OC)C(C)O3)C(O)C(C)O2)C(O)C(C)O1 (centres undefined)	?	-26%	?	0%	1µM*
CC(C)NC(=S)NNc1ncnc2sc3c(c12)CC(C)(C)OC3	/	/	/	/	-26%
O=C(NCCOc1nc(N2CCOCC2)nc(N2CCOCC2)n1)Nc1ccccc1	-18%	16%	-12%	?	?
Brc1cccc(-c2nc3cccnc3nc2-c2cccc(Br)c2)c1	/	/	/	/	13%
Clc1ccc(SCCN2CCNCC2)cc1	-12%	/	-5%	/	-28%
Cc1ccc(S(=O)(=O)c2[nH]c(-c3ccccc3)nc2SCC(N)=O)cc1	-9%	-5%[46.1 µM]	-11%	7%[46.1 µM]	/
CC(C)(C)c1ccc(Oc2ccc(N)cn2)cc1	/	/	/	/	4µM*
Cc1ccc2cc(/C=C(\C#N)C(N)=O)c(N3CCCCC3)nc2c1	/	-18%	/	10%	14µM*
CCN1C(=NCc2ccc3c(c2)OCO3)NC(CCc2ccccc2)C(C(=O)OC)=C1C (centres undefined)	/	-30%[14.2 µM]	/	?	/
